Screens (PubChem)
Compounds with a hit are over-represented: about 7.5% of the library has one in this group of screens.
TSHR antag: human thyrotropin receptor antagonism | hit rate 0.2% among 330,000 | activity change, negative = inhibition, % at 11.5 µM | P16473 | TSHR-expressing cells, TSH-stimulated cAMP HTRF, 2 h; stronger effect = lower value | AID 504810;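 active = activity change below a set negative limit, meaning inhibition stronger than a set level, cut at about -70% in these data; inconclusive = activity change between two set negative limits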
Target sequence (P16473 whole entry, looked up): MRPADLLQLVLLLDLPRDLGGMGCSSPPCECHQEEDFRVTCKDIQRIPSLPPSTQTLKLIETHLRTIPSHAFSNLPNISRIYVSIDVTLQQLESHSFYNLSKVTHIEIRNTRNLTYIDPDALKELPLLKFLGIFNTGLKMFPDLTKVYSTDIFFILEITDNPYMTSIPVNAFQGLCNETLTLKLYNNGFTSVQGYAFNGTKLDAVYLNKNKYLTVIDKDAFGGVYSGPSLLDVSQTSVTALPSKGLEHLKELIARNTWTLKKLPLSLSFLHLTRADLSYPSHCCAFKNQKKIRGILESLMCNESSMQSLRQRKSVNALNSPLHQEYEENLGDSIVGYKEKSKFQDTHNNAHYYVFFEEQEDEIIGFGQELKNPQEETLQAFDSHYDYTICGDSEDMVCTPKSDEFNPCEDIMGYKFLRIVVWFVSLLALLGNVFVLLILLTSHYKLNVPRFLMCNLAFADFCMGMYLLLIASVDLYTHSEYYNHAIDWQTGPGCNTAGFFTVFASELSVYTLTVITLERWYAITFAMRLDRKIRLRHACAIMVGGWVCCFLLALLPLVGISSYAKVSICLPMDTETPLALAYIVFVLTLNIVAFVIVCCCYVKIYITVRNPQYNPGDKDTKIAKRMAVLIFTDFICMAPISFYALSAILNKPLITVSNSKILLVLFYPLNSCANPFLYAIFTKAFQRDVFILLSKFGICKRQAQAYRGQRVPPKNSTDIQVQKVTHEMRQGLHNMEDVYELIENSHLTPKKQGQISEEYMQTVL
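TSHR-expressing cells were treated with compounds, then stimulated with TSH at EC80 (4nM final) for 2 hours at 37 deg C. Cellular cAMP was measured by HTRF competition between lysate cAMP and cAMP-d2 for a cryptate-labelled anti-cAMP antibody.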
B2AR arrestin: recruits beta-arrestin to the human beta2-adrenergic receptor; P07550; beta-arrestin recruitment to beta2AR, cell-based reporter; Potency, µM (series often up to 46.1 µM), actives largely listed as activators; hit rate 0.02% among 330,000; note: nearly all actives have a fitted effect of over 65% in size
ELG1 repair inh: inhibitors of ELG1-dependent DNA repair in HEK293T cells | HEK293T ELG1-luciferase reporter, luminescence, 16 h; DNA damage induced by 5-fluorouridine | Potency, µM (doses to about 46.1 µM), actives largely listed as inhibitors | hit rate 2.3% among 330,000; note: nearly all actives have a fitted effect of over 55% in size
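HEK293T cells expressing luciferase-tagged ELG1 (2,000/well) received 5-Fluorouridine plus compound or DMSO for 16 hr at 37 °C. Luciferase was read by ONE-Glo luminescence after 30 min at room temperature.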
VP16 counter: Gal4-VP16 reporter inhibition counter-screen; Drosophila S2 Gal4-VP16 UAS-luciferase, luminescence, 20 h; Potency, µM (titrated, usually from 53.6 µM), usual class: inhibitors; hit rate 3.5% among 310,000; AID 2546;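 note: Gal4-VP16 expression switched on by copper sulfate through the metallothionein promoter; nearly all actives have a fitted effect of over 50% in size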
RORgamma inh: inhibitors of mouse ROR gamma transcriptional activity | P51450 | Potency, µM (titrated, usually from 53.6 µM), most hits filed as inhibitors | Drosophila S2 Gal4-RORgamma UAS-luciferase reporter, 20 h | hit rate 5.4% among 310,000; note: nearly all actives have a fitted effect of over 60% in size
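Luminescence from a UAS-regulated Photinus luciferase reporter in stably transfected Drosophila Schneider cells is measured; decreased signal marks ROR gamma inhibition. Fusion expression is induced by 700 uM copper sulfate for 20 hr.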
Each line names hits and unclear results; the compound was inactive in the other large screens. Unless noted, calls come from the whole dose curve; as a rule, active = well fitted curve in the direction sought with a large enough effect; inconclusive = small, poorly fitted or top-dose-only effect, or another doubt; inactive = no such curve, though single readings can be large; an effect the other way counts as inactive or inconclusive.

CCOc1ccccc1N1C(=O)CC(Sc2n[nH]c(-c3ccccc3)n2)C1=O (centres undefined)	RORgamma inh 3.5µM
Cc1ccc(N2CC(C(=O)Nc3nc4ccc(S(C)(=O)=O)cc4s3)CC2=O)cc1 (centres undefined)	none
O=C(Cc1cccs1)NNC(=S)NCc1ccco1	RORgamma inh 14µM
Cc1ccc(S(=O)(=O)N2CCCC2)s1	none
Cc1ccc(/C=C/C(=O)c2ccc(N3CCOCC3)cc2)s1	ELG1 repair inh inconclusive, VP16 counter inconclusive
COc1ccc(NC(=O)C23CC4CC(C2)CC(n2cnc(Br)n2)(C4)C3)c(OC)c1	RORgamma inh 5.6µM
CC(=O)CSc1ccc(-c2nc3ccccc3[nH]2)cn1	ELG1 repair inh inconclusive, VP16 counter 11.2µM, RORgamma inh 10µM
O=[N+]([O-])c1ccc(-c2cn(-c3ccc(Cl)cc3)c(=S)[nH]2)cc1	none
COc1ccc(CNCCc2ccc(Cl)cc2)cc1OCc1ccccc1	ELG1 repair inh 14.6µM, RORgamma inh inconclusive
O=C(Nc1nc2ccccc2n1Cc1ccccc1)c1ccco1	VP16 counter 2.51µM, RORgamma inh 2µM
CC1CCc2sc(C(=O)NN)cc2C1 (centres undefined)	ELG1 repair inh inconclusive
CCC(=O)Nc1nc2ccccc2n1Cc1ccc(Cl)cc1	ELG1 repair inh inconclusive, VP16 counter 1.26µM, RORgamma inh 0.398µM
CC1(C)C2CCC1(CS(=O)(=O)NCc1ccc(Cl)cc1Cl)C(=O)C2 (centres undefined)	none
O=C(NNS(=O)(=O)c1ccccc1)c1csc(-c2cccnc2)n1	ELG1 repair inh 11.6µM
CCOC(=O)[C@]1(C(NC(=O)OC)c2ccco2)CCCC1=O (some centres undefined)	none (no result: TSHR antag, B2AR arrestin, ELG1 repair inh)
O=C(/C=C/c1ccco1)NC(=S)Nc1ccc(N2CCCC2)cc1	ELG1 repair inh inconclusive, VP16 counter 3.2µM, RORgamma inh 2µM
COCCNC(=S)Nc1ccccc1Cc1ccccc1	VP16 counter 10µM, RORgamma inh 3.5µM
Cc1ccc(NC(=S)N2CCN(c3ccccc3F)CC2)c(C)c1	VP16 counter 7.1µM, RORgamma inh 8.9µM
COc1ccc(NC(=O)CN(C)CC(=O)Nc2ccc3c(c2)CCC3)cc1	none
CC(C)(C)OC(=O)NCCCC[C@H](NC(=O)c1nc[nH]c1C(=O)NC(c1ccccc1)c1ccccc1)C(=O)OC(C)(C)C	VP16 counter inconclusive, RORgamma inh 10µM
C=CCn1c(SCC(=O)NCc2ccccc2)nnc1-c1ccccc1O	ELG1 repair inh 18µM, RORgamma inh inconclusive
CC(C)=CCC/C(C)=C/CNC(=O)C[C@H]1C[C@H](C(=O)N2CCOCC2)[C@@]2(CCC3CCCC3)c3[nH]c4cc(CCC(=O)N(C)C)ccc4c3CCN2C1=O	ELG1 repair inh 23µM (no result: VP16 counter, RORgamma inh)
O=C(N/C(=C\c1ccc(Br)cc1)C(=O)N1CCOCC1)c1ccco1	none
O=C(NNC(=S)NCc1ccccc1)c1ccc(Br)cc1	RORgamma inh 7.9µM
COc1ccc(/C=N/Nc2nc(C)cc(-c3ccccc3)n2)c(OC)c1	ELG1 repair inh inconclusive, VP16 counter 11.2µM, RORgamma inh 10µM
O=C(CCCC(=O)Nc1cccc(Br)c1)N/N=C/c1cc([N+](=O)[O-])ccc1O	ELG1 repair inh 14.6µM, VP16 counter 10µM, RORgamma inh inconclusive
COc1cc(OC)cc(-c2nnc(SCC(=O)N(Cc3ccccc3)C(C)(C)C)o2)c1	ELG1 repair inh 23µM
O=C(Nc1ccccc1F)Nc1ccccc1Br	ELG1 repair inh inconclusive, VP16 counter inconclusive
O=C(NC(=S)NCc1ccccc1)c1ccc(Br)o1	VP16 counter 13µM, RORgamma inh inconclusive
